Laboratory results reported in PMC4081100, “A DNA-binding-site landscape and regulatory network analysis for NAC transcription factors in Arabidopsis thaliana”.

Key:
Assay in all cases: universal protein binding microarray (PBM); transcription factors of Arabidopsis thaliana; high values mean tight binding
Settings in all cases: protein: recombinant; tags: GST; chain copies: 2; dsDNA, one strand shown
[1] = target: T1, GST-ANAC092(1-176) (Arabidopsis thaliana, UniProt Q9FKA0 1-176)
T1 sequence: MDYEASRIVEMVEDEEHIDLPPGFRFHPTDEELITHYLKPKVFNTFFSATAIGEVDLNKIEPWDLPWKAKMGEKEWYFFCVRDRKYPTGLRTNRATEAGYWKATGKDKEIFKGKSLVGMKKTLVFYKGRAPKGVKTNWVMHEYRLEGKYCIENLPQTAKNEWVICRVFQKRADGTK
In short: (§1)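 For zinc-finger proteins, zinc acetate was added while GST-tagged NAC-domain, full-length or DNA-binding-domain proteins were induced in cells. Purification used glutathione–Sepharose 4B, and quantification used A280 or anti-GST western blot. Custom all-10-mer Agilent 4 × 180K arrays, made double-stranded by primer extension, each received a protein at 200 to 500 nM final in duplicate. Scoring covered gapped and ungapped 8-mers, with binding given as the normalised enrichment score (E-score).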

[2] = target: T2, GST-ANAC019 NAC domain (Arabidopsis thaliana, UniProt Q9C932 14-162)
T2 sequence: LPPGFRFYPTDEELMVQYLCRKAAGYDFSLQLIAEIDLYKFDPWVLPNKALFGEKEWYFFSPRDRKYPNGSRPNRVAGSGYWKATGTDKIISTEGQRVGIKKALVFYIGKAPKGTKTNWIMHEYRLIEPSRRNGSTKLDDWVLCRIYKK
In short: as §1

[3] = target: T3, GST-ANAC055(1-171) (Arabidopsis thaliana, UniProt Q9LDY8 1-171)
T3 sequence: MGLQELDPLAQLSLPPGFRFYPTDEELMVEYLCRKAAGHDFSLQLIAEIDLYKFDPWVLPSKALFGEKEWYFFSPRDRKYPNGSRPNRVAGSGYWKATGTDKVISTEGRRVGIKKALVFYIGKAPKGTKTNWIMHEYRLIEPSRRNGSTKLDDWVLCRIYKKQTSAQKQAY
In short: as §1

[4] = target: T4, GST-ATAF1 NAC domain (Arabidopsis thaliana, UniProt Q39013 7-158)
T4 sequence: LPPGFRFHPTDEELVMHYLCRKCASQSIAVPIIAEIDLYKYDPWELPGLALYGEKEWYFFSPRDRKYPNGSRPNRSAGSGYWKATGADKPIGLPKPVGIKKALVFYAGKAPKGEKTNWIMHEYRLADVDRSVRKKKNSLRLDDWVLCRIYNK
In short: as §1

[5] = target: T5, GST-ANAC092(1-285) full length (Arabidopsis thaliana, UniProt Q9FKA0 1-285)
T5 sequence: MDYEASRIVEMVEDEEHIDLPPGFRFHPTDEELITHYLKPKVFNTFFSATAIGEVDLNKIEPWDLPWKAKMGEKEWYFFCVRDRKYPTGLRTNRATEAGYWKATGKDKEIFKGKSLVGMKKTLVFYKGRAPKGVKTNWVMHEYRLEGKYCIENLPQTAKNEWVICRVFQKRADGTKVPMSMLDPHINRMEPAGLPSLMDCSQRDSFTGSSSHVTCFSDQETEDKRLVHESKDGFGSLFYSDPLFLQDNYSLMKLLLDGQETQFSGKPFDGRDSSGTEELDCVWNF
In short: as §1

[6] = target: T6, GST-NAP(1-166) (Arabidopsis thaliana, UniProt O49255 1-166)
T6 sequence: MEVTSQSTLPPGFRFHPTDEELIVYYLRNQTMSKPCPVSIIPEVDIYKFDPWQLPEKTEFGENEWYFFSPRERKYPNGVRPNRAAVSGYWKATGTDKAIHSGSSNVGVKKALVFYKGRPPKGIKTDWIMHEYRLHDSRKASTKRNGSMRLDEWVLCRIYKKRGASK
In short: as §1

[7] = target: T7, GST-NST2(1-184) (Arabidopsis thaliana, UniProt Q9M274 1-184)
T7 sequence: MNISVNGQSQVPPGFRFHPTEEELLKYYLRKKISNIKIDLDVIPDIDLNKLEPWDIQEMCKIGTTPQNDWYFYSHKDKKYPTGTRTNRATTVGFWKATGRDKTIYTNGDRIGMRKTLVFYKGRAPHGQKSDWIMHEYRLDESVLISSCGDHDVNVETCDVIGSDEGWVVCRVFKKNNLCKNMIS
In short: as §1

[8] = target: T8, GST-SND1(1-203) (Arabidopsis thaliana, UniProt Q9LPI7 1-203)
T8 sequence: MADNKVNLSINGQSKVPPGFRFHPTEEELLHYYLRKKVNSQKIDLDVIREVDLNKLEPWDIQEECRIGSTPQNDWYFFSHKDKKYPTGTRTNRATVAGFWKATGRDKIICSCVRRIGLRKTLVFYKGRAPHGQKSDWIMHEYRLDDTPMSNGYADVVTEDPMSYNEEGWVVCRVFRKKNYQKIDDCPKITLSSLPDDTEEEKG
In short: as §1

[9] = target: T9, GST-VND3 NAC domain (Arabidopsis thaliana, UniProt Q9FH59 12-162)
T9 sequence: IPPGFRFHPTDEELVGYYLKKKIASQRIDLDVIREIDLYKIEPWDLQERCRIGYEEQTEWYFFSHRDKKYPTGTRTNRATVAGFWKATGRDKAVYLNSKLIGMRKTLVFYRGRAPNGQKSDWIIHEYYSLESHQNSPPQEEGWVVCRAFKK
In short: as §1

[10] = target: T10, GST-VND7 NAC domain (Arabidopsis thaliana, UniProt Q9C8W9 9-158)
T10 sequence: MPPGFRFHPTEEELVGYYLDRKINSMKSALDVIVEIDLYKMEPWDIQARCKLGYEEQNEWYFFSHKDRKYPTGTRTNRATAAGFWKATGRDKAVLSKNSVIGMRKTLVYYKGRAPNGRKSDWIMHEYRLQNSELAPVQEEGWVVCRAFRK
In short: as §1

| Sequence | binding signal [1] | binding signal [2] | binding signal [3] | binding signal [4] | binding signal [5] | binding signal [6] | binding signal [7] | binding signal [8] | binding signal [9] | binding signal [10] |
| --- | --- | --- | --- | --- | --- | --- | --- | --- | --- | --- |
| GCGTGTTA | 0.415 E-score | 0.214 E-score | 0.174 E-score | 0.141 E-score | 0.432 E-score | 0.227 E-score | 0.178 E-score | 0.199 E-score | 0.212 E-score | 0.113 E-score |
| GTACGGAA | 0.349 E-score | 0.458 E-score | 0.43 E-score | 0.369 E-score | 0.376 E-score | 0.396 E-score | 0.138 E-score | 0.221 E-score | 0.42 E-score | 0.425 E-score |
| GCACGCAA | 0.492 E-score | 0.458 E-score | 0.396 E-score | 0.277 E-score | 0.493 E-score | 0.423 E-score | 0.405 E-score | 0.456 E-score | 0.438 E-score | 0.431 E-score |
| TCACGGCA | 0.398 E-score | 0.473 E-score | 0.438 E-score | 0.385 E-score | 0.429 E-score | 0.344 E-score | 0.177 E-score | 0.16 E-score | 0.45 E-score | 0.456 E-score |
| ACGTTAGC | 0.377 E-score | 0.144 E-score | 0.0938 E-score | 0.213 E-score | 0.406 E-score | 0.0584 E-score | 0.166 E-score | 0.343 E-score | 0.183 E-score | 0.128 E-score |
| GTGGCGTA | 0.439 E-score | 0.148 E-score | 0.144 E-score | 0.235 E-score | 0.459 E-score | 0.0567 E-score | 0.3 E-score | 0.471 E-score | 0.138 E-score | 0.0712 E-score |
| GCGTGTAC | 0.403 E-score | 0.19 E-score | 0.196 E-score | 0.19 E-score | 0.434 E-score | 0.261 E-score | 0.195 E-score | 0.191 E-score | 0.197 E-score | 0.193 E-score |
| GATGCGTA | 0.368 E-score | 0.216 E-score | 0.227 E-score | 0.239 E-score | 0.416 E-score | 0.182 E-score | 0.185 E-score | 0.415 E-score | 0.267 E-score | 0.186 E-score |
| CACGGCAG | 0.39 E-score | 0.457 E-score | 0.403 E-score | 0.307 E-score | 0.426 E-score | 0.227 E-score | 0.0722 E-score | 0.11 E-score | 0.412 E-score | 0.384 E-score |
| GCGTGTGA | 0.374 E-score | 0.191 E-score | 0.23 E-score | 0.226 E-score | 0.419 E-score | 0.145 E-score | 0.189 E-score | 0.17 E-score | 0.14 E-score | 0.0819 E-score |
| ACGCCAAC | 0.404 E-score | 0.116 E-score | 0.175 E-score | 0.159 E-score | 0.436 E-score | 0.0544 E-score | 0.227 E-score | 0.379 E-score | 0.0688 E-score | 0.118 E-score |
| GTTACGCA | 0.338 E-score | 0.301 E-score | 0.189 E-score | 0.2 E-score | 0.363 E-score | 0.263 E-score | 0.219 E-score | 0.422 E-score | 0.317 E-score | 0.215 E-score |
| GCACGGCA | 0.449 E-score | 0.472 E-score | 0.448 E-score | 0.361 E-score | 0.461 E-score | 0.41 E-score | 0.164 E-score | 0.107 E-score | 0.408 E-score | 0.461 E-score |
| ACGTACGC | 0.212 E-score | 0.202 E-score | 0.16 E-score | 0.26 E-score | 0.402 E-score | 0.274 E-score | 0.193 E-score | 0.253 E-score | 0.252 E-score | 0.209 E-score |
| ACGTGTAC | 0.328 E-score | 0.309 E-score | 0.286 E-score | 0.279 E-score | 0.413 E-score | 0.278 E-score | 0.201 E-score | 0.204 E-score | 0.267 E-score | 0.206 E-score |
| ATACGGCA | 0.419 E-score | 0.361 E-score | 0.353 E-score | 0.365 E-score | 0.433 E-score | 0.411 E-score | 0.0642 E-score | 0.228 E-score | 0.414 E-score | 0.44 E-score |
| GCCGTGTA | 0.341 E-score | 0.44 E-score | 0.345 E-score | 0.314 E-score | 0.402 E-score | 0.235 E-score | 0.0515 E-score | 0.0913 E-score | 0.347 E-score | 0.351 E-score |
| CGCACGCA | 0.401 E-score | 0.291 E-score | 0.241 E-score | 0.0589 E-score | 0.42 E-score | 0.291 E-score | 0.213 E-score | 0.229 E-score | 0.213 E-score | 0.232 E-score |
| ATGCGTGC | 0.429 E-score | 0.276 E-score | 0.217 E-score | 0.21 E-score | 0.452 E-score | 0.273 E-score | 0.221 E-score | 0.292 E-score | 0.191 E-score | 0.138 E-score |
| CTACACGC | 0.361 E-score | 0.11 E-score | 0.0947 E-score | 0.186 E-score | 0.425 E-score | 0.192 E-score | 0.235 E-score | 0.307 E-score | 0.147 E-score | 0.0812 E-score |
| ACGCAATC | 0.48 E-score | 0.285 E-score | 0.343 E-score | 0.298 E-score | 0.485 E-score | 0.386 E-score | 0.384 E-score | 0.474 E-score | 0.355 E-score | 0.38 E-score |
| ATTACGCA | 0.35 E-score | 0.168 E-score | 0.276 E-score | 0.206 E-score | 0.37 E-score | 0.282 E-score | 0.292 E-score | 0.431 E-score | 0.265 E-score | 0.253 E-score |
| AAACACGC | 0.415 E-score | 0.261 E-score | 0.262 E-score | 0.233 E-score | 0.442 E-score | 0.225 E-score | 0.198 E-score | 0.259 E-score | 0.201 E-score | 0.21 E-score |
| ACGGCAAC | 0.401 E-score | 0.386 E-score | 0.375 E-score | 0.288 E-score | 0.42 E-score | 0.264 E-score | 0.264 E-score | 0.246 E-score | 0.326 E-score | 0.331 E-score |
| ATACGTTA | 0.443 E-score | 0.074 E-score | 0.139 E-score | 0.273 E-score | 0.451 E-score | 0.169 E-score | 0.214 E-score | 0.433 E-score | 0.274 E-score | 0.146 E-score |
| GCACGTTA | 0.433 E-score | 0.153 E-score | 0.205 E-score | 0.226 E-score | 0.464 E-score | 0.222 E-score | 0.234 E-score | 0.369 E-score | 0.217 E-score | 0.246 E-score |
| ACGGCACG | 0.34 E-score | 0.291 E-score | 0.34 E-score | 0.286 E-score | 0.404 E-score | 0.324 E-score | 0.133 E-score | 0.0651 E-score | 0.217 E-score | 0.233 E-score |
| CGTACACG | 0.337 E-score | 0.221 E-score | 0.287 E-score | 0.278 E-score | 0.403 E-score | 0.288 E-score | 0.0623 E-score | 0.0837 E-score | 0.317 E-score | 0.3 E-score |
| ACGCATCC | 0.388 E-score | 0.216 E-score | 0.194 E-score | 0.195 E-score | 0.431 E-score | 0.256 E-score | 0.173 E-score | 0.397 E-score | 0.16 E-score | 0.231 E-score |
